Sfp inh – Sfp phosphopantetheinyl transferase inhibition | Q9F4F7 | hit rate 3.5% among 310,000 | AID 1490 | Potency, µM, without a hit: largest response in the series, negative = inhibition, hits mostly inhibitors | Biochemical Sfp PPTase activity, qHTS;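 also: the enzyme is Sfp with the accession as filed and its product quenches rhodamine fluorescence; 0% = enzyme reaction without inhibitor and -100% = no enzyme wells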
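Reaction rates are the 30-min fluorescence difference (ex 525, em 598 nm) in wells containing 15 nM Sfp, 5 uM rhodamine-CoA and 12.5 uM BHQ-2-YbbR at pH 7.6 with 10 mM MgCl2.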
12-LOX inh – ALOX12 (human) lipoxygenase inhibition. P18054. purified 12hLO, xylenol orange hydroperoxide absorbance. Potency, µM (series often up to 108 µM), for the others: at the top dose activity change, negative = inhibition, most hits filed as inhibitors. hit rate 1.1% among 580,000. AID 1671190; also: % is scaled to controls: 0 for no effect and ±100 for the full control effect
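Hydroperoxide product was detected by ferrous iron/xylenol orange as the 573 to 405 nm absorbance ratio. Arachidonic acid at 40 uM (final) was turned over for 30 min at room temperature by 150 nM human 12hLO, pH 7.0 Hepes buffer, after 15 min compound preincubation.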
G9a inh – blocks human histone lysine methyltransferase G9a; AID 504332; Potency, µM (titrated, usually from 102 µM), for the others: top-dose activity, negative = inhibition, usual class: inhibitors; hit rate 8.8% among 350,000; G9a H3K9 monomethylation, AlphaScreen, 2 h; Q96KQ7; also: % is scaled to controls: 0 for no effect and ±100 for the full control effect; nearly all actives have a fitted effect of over 75% in size
Target sequence (Q96KQ7 913-1193 limits assumed): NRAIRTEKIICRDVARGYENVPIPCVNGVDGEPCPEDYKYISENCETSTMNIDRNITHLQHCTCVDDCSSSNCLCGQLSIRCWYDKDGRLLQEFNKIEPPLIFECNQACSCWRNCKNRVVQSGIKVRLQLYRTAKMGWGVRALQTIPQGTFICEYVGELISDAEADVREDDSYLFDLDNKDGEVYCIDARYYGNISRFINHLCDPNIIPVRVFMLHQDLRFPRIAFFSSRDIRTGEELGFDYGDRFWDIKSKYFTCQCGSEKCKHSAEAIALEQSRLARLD
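G9a (20 nM) was preincubated 15 min with compound, then reacted 2 h at room temperature with 500 nM biotin-H3K9 peptide and 20 µM SAM. Monomethyl-H3K9 detected by AlphaScreen using anti-H3K9me1 antibody.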
VDR inhibitor – blocks the human vitamin D receptor; P11473; VDR-SRC2-3 peptide fluorescence polarization, 2 h; Potency, µM, for the others: max response, negative = inhibition, hits mostly inhibitors; hit rate 0.93% among 400,000; AID 504847; also: % is scaled to controls: 0 for no effect and ±100 for the full control effect
Target sequence (P11473 whole entry, looked up): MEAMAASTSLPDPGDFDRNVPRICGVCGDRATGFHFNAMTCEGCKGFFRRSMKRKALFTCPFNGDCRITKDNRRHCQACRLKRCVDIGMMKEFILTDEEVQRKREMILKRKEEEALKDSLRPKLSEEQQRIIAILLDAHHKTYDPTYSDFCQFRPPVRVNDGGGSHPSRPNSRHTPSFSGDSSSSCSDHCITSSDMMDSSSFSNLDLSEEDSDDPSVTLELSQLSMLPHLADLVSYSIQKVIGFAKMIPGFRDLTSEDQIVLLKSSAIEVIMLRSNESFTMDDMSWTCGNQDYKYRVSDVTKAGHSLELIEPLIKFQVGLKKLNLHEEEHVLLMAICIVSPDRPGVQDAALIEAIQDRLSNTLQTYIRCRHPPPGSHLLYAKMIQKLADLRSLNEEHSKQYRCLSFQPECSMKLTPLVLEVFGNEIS
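Signal is fluorescence polarization, reporting how far test compounds block the interaction of VDR with the SRC2-3 coregulator peptide after a 2 h room-temperature incubation.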
GRP78 ERSR act – ER stress response induction in glioma. AID 602332. hit rate 0.02% among 420,000. U87-MG GRP78 promoter luciferase reporter, 16 h. Potency, µM, for inactives: at the highest dose activation, usual class: activators; also: series mostly up to about 76 µM; % of control where 0% means no effect; nearly all actives have a fitted effect of over 35% in size
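Stably transfected U87-MG human glioma cells carrying a GRP78-based luminescent sensor were seeded at 1000 cells/well, pin-dosed with compounds and incubated 16 h. Luciferase reagent was then added, and end-point luminescence was read after 10 min at room temperature.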
Starred values were filed as active, the others as inactive; i = inactive; ? = inconclusive; . = no result given; [ ] = dose if it differs, or a comment. This is one part of a sample in which hits are shown more often than they occur. Calls follow the shape of the dose curve; as a rule, active = well fitted curve in the direction sought with a large enough effect; inconclusive = small, poorly fitted or top-dose-only effect, or another doubt; inactive = no such curve, though single readings can be large; an effect the other way counts as inactive or inconclusive. Potency is read from the fitted curve at half-maximal effect.

SMILES	Sfp inh	12-LOX inh	G9a inh	VDR inhibitor	GRP78 ERSR act
COc1cc(/C=C(/C#N)C(=O)C(C)(C)C)ccc1OCc1ccc(Cl)cc1	.	3.5%	.	.	.
Nc1ccc(N)c(C(=O)O)c1	?	.	7.94µM*	?	-2.6%
COC(=O)c1cnc(NC(=O)C(NC(=O)c2ccccc2Br)C(C)C)s1 (configuration not stated)	.	-26.3%	.	.	.
Cc1ccc(C2C(C#N)=C(N)N(c3cccnc3)C3=C2C(=O)CCC3)s1 (configuration not stated)	-6.7%	?	39.8µM*	8.5%	0.1%
O=[N+]([O-])c1cccc(-c2cn3ccccc3n2)c1	3.3%	-1.1%	0.5%	-17.0%	-6.6%
Cc1[nH]n(C(N)=S)c(=O)c1N=Nc1ccc([N+](=O)[O-])cc1Cl	6.0%	10µM*	25.1µM*	-8.4%	8.1%
CCCCc1nnc(NC(=O)CCc2c[nH]c3ccccc23)s1	.	28.5%	.	.	.
CCC(CC)c1nnc(NC(=O)c2ccc3c(c2)OCO3)s1	44.7µM*	11.4%	22.4µM*	79.4µM*	5.8%
COc1ccc(C)cc1N=Nc1ccc(O)c2ncccc12	5.0%	?	10µM*	2.6%	-4.3%
O=[N+]([O-])c1cc(F)c2cccnc2c1O	?	-7.4%	8.91µM*	-21.9%	-1.6%
CC(C)C(=O)NC(NC(=S)Nc1ccc(S(N)(=O)=O)cc1)C(Cl)(Cl)Cl (configuration not stated)	-5.9%	-29.1%	50.1µM*	-7.7%	-0.9%
N#Cc1ccccc1OCC(=O)NC1(C#N)CCCC1	.	0.4%	.	.	.
CCN1CCN(c2ccc(S(=O)(=O)N3CCCCC3)cc2NC(=O)COc2ccc(Cl)c(C)c2)CC1	?	-0.7%	7.5%[12.7 µM]	19.8%	-5.4%
O=C(CSc1ccsc1[N+](=O)[O-])Nc1cccc(F)c1	-13.8%	?	50.1µM*	-9.3%	-3.8%
C=CCOc1ccc(CNn2cn[nH]c2=S)cc1	-6.9%	?	20µM*	16.9%	-4.1%
CCOc1ccc(Nc2nc(Cc3nnc(SCC(=O)NCC4CCCO4)n3C)cs2)cc1 (configuration not stated)	28.2µM*	-12.1%	-21.7%[59 µM]	-15.2%	1.0%
O=C(Nc1cccc(-c2nnnn2C2CC2)c1)c1c2c(nc3ccccc13)CCC2	.	33.0%	.	.	.
Cc1ccccc1C(=O)N/N=C/c1sccc1C	.	21.0%	.	.	.
CC(C)c1ccc(C2NC(=O)NC3=C2CCc2ccccc23)cc1 (configuration not stated)	-18.1%	?	31.6µM*	-11.0%	2.5%
CN1CCN(S(=O)(=O)c2cccc(C(=O)Nc3cc(C(F)(F)F)ccc3N3CCCCC3)c2)CC1	.	-7.9%	44.7µM*	11.3%	-4.4%
O=C1C2CC=C(Cl)CC2C(=O)N1CN(Cc1ccco1)CN1C(=O)C2CC=C(Cl)CC2C1=O (configuration not stated)	-6.4%	-3.4%	50.1µM*	3.2%	-0.3%
CC1(COCC2CC2)COc2ccc(C(=O)N3CCOCC3c3cccc(F)c3)cc2N1 (configuration not stated)	.	1.2%[176 µM]	.	.	.
CCS(=O)(=O)C1=NSC2=NC(=O)/C(=C\c3ccc(OC(=O)c4ccco4)c(OC)c3)C(=N)N21	-3.6%	?	?	-25.5%	3.9%
COc1ccc(C2C3=C(CC(C)(C)CC3=O)Nc3ccccc3N2C(=O)C(C)C)c(OC)c1 (configuration not stated)	.	11.3%	.	.	.
CCOC(=O)N1CCN(c2nc(=S)n(-c3ccccc3)c(C)c2C(C)=O)CC1	-13.9%	31.6µM*	?	-1.5%	-3.8%
SMILES	Sfp inh	12-LOX inh	G9a inh	VDR inhibitor	GRP78 ERSR act
COC(=O)c1ccc(N2C(=O)CC(Sc3n[nH]c(C)n3)C2=O)cc1 (configuration not stated)	?	-0.6%	2µM*	-5.0%	-17.0%
COc1cccc(N=Nc2ccc3cccnc3c2O)c1	15.5%	?	7.08µM*	-8.0%	-3.8%
O=C(Nc1ccc2ncccc2c1)c1ccccc1	-1.4%	?	.	?	0.9%
O=C(NCC(=O)N1CCN(CC(=O)N2CCOCC2)CC1)c1ccc(N2CCCC2=O)cc1	.	-49.8%	.	.	.
Cc1ccc(OCc2ccc(C(=O)N3CCOCC3)cc2)cc1C	35.5µM*	?	?	0.7%	1.9%
CN1CCN(c2ncc3nc(CCc4ccccc4)c(=O)n(Cc4cccs4)c3n2)CC1	28.2µM*	?	-6.7%[12.7 µM]	?	-2.1%
O=C(Cc1c[nH]c2ccccc12)N/N=C/c1ccc(F)cc1	-5.6%	9.5%	23.2%	-13.1%	-3.5%
COC(=O)C1=C(C)NC(=S)NC1c1ccc(-c2cccc(Cl)c2)o1 (configuration not stated)	7.08µM*	-11.9%	10µM*	6.8%	-3.9%
CC1CCc2c(sc(NC(=O)Cn3nc(C(F)(F)F)c4c3CCCCC4)c2C#N)C1 (configuration not stated)	50.1µM*	?	?	-21.2%	-0.5%
COCCN1C(=O)C(O)=C(C(C)=O)C1c1ccc(OC)c(OC)c1 (configuration not stated)	-11.5%	?	44.7µM*	17.3%	7.0%
O=C(CCc1ccc(S(=O)(=O)N2CCOCC2)cc1)N/N=C/c1ccc(O)c(O)c1O	22.4µM*	0.3%	7.94µM*	-1.4%	-10.0%
Cc1cc(=O)oc2cc(OCC(=O)Nc3nnc(C(C)C)s3)ccc12	-2.9%	18.6%	44.7µM*	11.3%	-5.9%
O=C(O)c1cccc(S(=O)(=O)NNc2ccccc2C(F)(F)F)c1	-28.5%	15.8µM*	1.41µM*	?	-2.9%
CCCCC1(C)Cc2ccccc2C(=S)N1 (configuration not stated)	15.7%	?	-3.1%[59 µM]	-12.9%	-5.2%
COC(=O)C1C(=O)C2=C(CC1C)NC(=O)CC2c1ccc(F)cc1 (configuration not stated)	20.3%	0.0%	25.6%[12.7 µM]	-4.7%	-2.9%
Cc1c(C(=O)Nc2ccc3oc(-c4cncc(Br)c4)nc3c2)cccc1[N+](=O)[O-]	.	-16.2%	.	.	.
C=CCOc1ccccc1CNCCCN1CCOCC1	-19.4%	?	-45.5%	-7.8%	-0.7%
CC(=O)c1c[nH]c2cc(C#N)ccc12	.	-26.5%	.	.	.
CC(=O)N(CC(=O)O)c1ccccc1C(=O)O	8.9%	?	17.8µM*	-6.1%	-4.8%
COc1ccccc1Nc1nnc(SCC(=O)N2CCCC2=O)s1	5.5%	-14.7%	?	-5.5%	1.1%
CN(Cc1cccs1)CC(O)COCc1ccco1 (configuration not stated)	7.0%	?	44.7µM*	-8.1%	-0.5%
CCCCNC(=S)N/N=C/c1cc(C)ccc1C	-2.8%	50.1µM*	13.4%	-9.2%	10.8%
CCCCC(=O)NCc1ccc(-c2nc3ccccc3s2)cc1	.	-8.6%	.	.	.
O=C(c1cc(-c2ccco2)[nH]n1)N1CCN(c2ccccc2)CC1	.	4.9%	.	.	.
CCCCN(C(=O)CSc1nnc(-c2ccc(OC)cc2)n1CC)c1c(N)n(Cc2ccccc2)c(=O)[nH]c1=O	15.9%	1.6%	4.7%[59 µM]	-14.8%	-1.0%
COc1ccc(C(=O)NC(=S)NC(C)c2ccccc2)cc1 (configuration not stated)	.	-30.2%	.	10.2%	3.8%
C=CCN(C(=O)CCS(=O)(=O)c1cccc2nsnc12)c1ccccc1	-14.7%	?	44.7µM*	-12.6%	-0.5%
CC1=Nn2c(nnc2C2CCCCC2)SC1	79.4µM*	0.0%	-49.5%[59 µM]	-15.4%	-2.7%
